# In the supplement of paper PMC8728848:
# This excerpt belongs to a sample that is enriched for the strongest signals.
# B1: Pbx1CASH domain (Cryptococcus neoformans) (protein)
# chain: MDETKPLWGNPRADGISLACKDSIVERNVVYDATDGAIVLFGSAGSTVKNNHVYARTRVILGGINLVDYEPWDGDYTNVKVHHNHLYALGRYFKVGIVIGPASWSDDTESVVHSASVTDNEFSGGYWGYGIVVASAKNFEVLRNKVIWDGEQGVARFSGVPGS
# What was measured:
# Test in all cases: glycan array binding signal (z-score within array); higher = stronger binding
# Conditions in all cases: glycan notation: IUPAC condensed, linker removed
# [1] = molecular target: GlcNAc(a1-6)Gal(b1-4)GlcNAc
# Procedure, shortened: (§1)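 The binding signal is a Z-score computed within each array. Data were drawn from 3228 arrays in the Consortium for Functional Glycomics database, restricted to those with a known protein sequence. Scores were averaged over arrays of the same protein sequence at different concentrations or buffers, and over linkers, and negative values can be taken as non-binding.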
# [2] = molecular target: GlcNAc(b1-2)Man(a1-3)[GlcNAc(b1-2)Man(a1-6)]Man(b1-4)GlcNAc(b1-4)GlcNAc
# Procedure, shortened: as §1
# [3] = molecular target: GlcNAc(b1-3)Gal(b1-4)GlcNAc(b1-3)Gal(b1-4)GlcNAc(b1-2)Man(a1-3)[GlcNAc(b1-3)Gal(b1-4)GlcNAc(b1-3)Gal(b1-4)GlcNAc(b1-2)Man(a1-6)]Man(b1-4)GlcNAc(b1-4)GlcNAc
# Procedure, shortened: as §1
# [4] = molecular target: GlcNAc(b1-3)Gal(b1-4)GlcNAc(b1-6)[GlcNAc(b1-3)Gal(b1-3)]GalNAc
# Procedure, shortened: as §1
# [5] = molecular target: GlcNAc(b1-3)Gal(b1-4)GlcNAc(b1-6)[GlcNAc(b1-3)]Gal(b1-4)GlcNAc
# Procedure, shortened: as §1
# [6] = molecular target: GlcNAc(b1-3)Man
# Procedure, shortened: as §1
# [7] = molecular target: Kdn(a2-3)Gal(b1-3)GlcNAc
# Procedure, shortened: as §1
# [8] = molecular target: Man(a1-3)[Man(a1-6)]Man(a1-6)[Man(a1-3)]Man
# Procedure, shortened: as §1
# [9] = molecular target: Man(a1-3)[Man(a1-6)]Man(b1-4)GlcNAc(b1-4)GlcNAc
# Procedure, shortened: as §1
# [10] = molecular target: Man(b1-4)GlcNAc
# Procedure, shortened: as §1
# [11] = molecular target: Neu5Ac(a2-3)Gal
# Procedure, shortened: as §1
# [12] = molecular target: Neu5Ac(a2-3)Gal(b1-3)GlcNAc6S
# Procedure, shortened: as §1
# [13] = molecular target: Neu5Ac(a2-3)Gal(b1-4)GlcNAc(b1-2)Man
# Procedure, shortened: as §1
# [14] = molecular target: Neu5Ac(a2-3)Gal(b1-4)GlcNAc(b1-3)Gal(b1-3)GlcNAc
# Procedure, shortened: as §1
# [15] = molecular target: Neu5Ac(a2-3)Gal(b1-4)GlcNAc(b1-3)Gal(b1-4)GlcNAc(b1-2)Man(a1-3)[Neu5Ac(a2-3)Gal(b1-4)GlcNAc(b1-3)Gal(b1-4)GlcNAc(b1-2)Man(a1-6)]Man(b1-4)GlcNAc(b1-4)GlcNAc
# Procedure, shortened: as §1
# [16] = molecular target: Neu5Ac(a2-3)Gal(b1-4)GlcNAc(b1-3)Gal(b1-4)GlcNAc(b1-3)Gal(b1-4)GlcNAc(b1-2)Man(a1-3)[Neu5Ac(a2-3)Gal(b1-4)GlcNAc(b1-3)Gal(b1-4)GlcNAc(b1-3)Gal(b1-4)GlcNAc(b1-2)Man(a1-6)]GalNAc
# Procedure, shortened: as §1
# [17] = molecular target: Neu5Ac(a2-6)Gal(b1-4)Glc
# Procedure, shortened: as §1
# [18] = molecular target: Neu5Ac(a2-6)Gal(b1-4)GlcNAc
# Procedure, shortened: as §1
# [19] = molecular target: Neu5Ac(a2-6)Gal(b1-4)GlcNAc(b1-2)Man(a1-6)[Gal(b1-4)GlcNAc(b1-2)Man(a1-3)]Man(b1-4)GlcNAc(b1-4)GlcNAc
# Procedure, shortened: as §1
# [20] = molecular target: Neu5Ac(a2-6)Gal(b1-4)GlcNAc(b1-3)Gal(b1-4)GlcNAc(b1-3)Gal(b1-4)GlcNAc(b1-2)Man(a1-3)[Neu5Ac(a2-6)Gal(b1-4)GlcNAc(b1-3)Gal(b1-4)GlcNAc(b1-3)Gal(b1-4)GlcNAc(b1-2)Man(a1-6)]GalNAc
# Procedure, shortened: as §1
# [21] = molecular target: Neu5Gc(b2-6)Gal(b1-4)GlcNAc
# Procedure, shortened: as §1
binder,measurement,setting,value
B1,glycan array binding signal (z-score),[1],-0.894
same,glycan array binding signal (z-score),[2],0.233
same,glycan array binding signal (z-score),[3],4.67
same,glycan array binding signal (z-score),[4],0.647
same,glycan array binding signal (z-score),[5],1.15
same,glycan array binding signal (z-score),[6],0.12
same,glycan array binding signal (z-score),[7],-0.869
same,glycan array binding signal (z-score),[8],-0.5
same,glycan array binding signal (z-score),[9],0.022
same,glycan array binding signal (z-score),[10],-0.348
same,glycan array binding signal (z-score),[11],-0.64
same,glycan array binding signal (z-score),[12],0.698
same,glycan array binding signal (z-score),[13],2.55
same,glycan array binding signal (z-score),[14],-0.104
same,glycan array binding signal (z-score),[15],2.42
same,glycan array binding signal (z-score),[16],3.29
same,glycan array binding signal (z-score),[17],-0.412
same,glycan array binding signal (z-score),[18],-0.348
same,glycan array binding signal (z-score),[19],-0.843
same,glycan array binding signal (z-score),[20],3.13
same,glycan array binding signal (z-score),[21],2.35
